Assay results reported in PubChem BioAssay (NCATS).
Records with an inconclusive call do not appear. Where a call stands in place of a potency, no number is given. The source made the active and inactive calls. Calls follow the shape of the dose curve; as a rule, active = well fitted inhibition curve with a large enough effect; inconclusive = small, poorly fitted or top-dose-only effect; inactive = no such curve, though single readings can be large or run the other way.

Experiment: S16 Schwann cell PMP22 intronic element firefly luciferase assay (AID 624032); also: nearly all actives have a fitted effect of over 30% in size
Conditions: S16 rat Schwann cells, PMP22 element FLuc, 24 h; series mostly up to 57.5 µM
Procedure, shortened: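 Rat S16 Schwann cells stably carrying a PMP22 intronic element-driven Fluc reporter were seeded overnight, then exposed to compounds for 24 h at 37 °C. Luminescence was normalized to PTC124 (positive control) and DMSO (0% activity).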
Potency is read from the fitted curve at half-maximal effect.

| Compound | Potency |
| --- | --- |
| O=C(Cn1ccnc1[N+](=O)[O-])NCc1ccccc1 | inactive |
| CCCCCCCCCCCCCCCCN | inactive |
| CC(C)=CCC/C(C)=C/CO | inactive |
| CC(=O)Nc1ccc(OCCOCCOc2ccc(NC(C)=O)cc2)cc1 | inactive |
| O=C(O)Cn1c(C(=O)Nc2nc(-c3ccccc3Cl)cs2)cc2ccccc21 | inactive |
| CC(O)CCCCn1c(=O)c2c(ncn2C)n(C)c1=O (configuration not stated) | inactive |
| NC(=O)CC[C@@H](N)C(=O)O | inactive |
| CC(C)(C)C(=O)OCOC(=O)[C@@H]1N2C(=O)[C@@H](NC(=O)[C@H](N)c3ccccc3)[C@H]2SC1(C)C | inactive |
| NNc1nnc(NN)c2ccccc12 | inactive |
| COc1ccccc1Oc1c(NS(=O)(=O)c2ccc(C(C)(C)C)cc2)nc(-c2ncccn2)nc1OCCO | inactive |
| O=C1c2ccccc2C(=O)C1c1ccc(Br)cc1 | inactive |
| O=C(CCBr)N1CCN(C(=O)CCBr)CC1 | inactive |
| CC(C)C[C@@H](N)C(=O)O | inactive |
| Nc1ccc(S(=O)(=O)c2ccc(N)cc2)cc1 | inactive |
| CCCCC1(COC(=O)CCC(=O)O)C(=O)N(c2ccccc2)N(c2ccccc2)C1=O | inactive |
| O=C1C(c2[nH]c3ccccc3c2O)=Nc2ccccc21 | inactive |

| Compound | Potency |
| --- | --- |
| NC(N)=NS(=O)(=O)c1ccc(N)cc1 | inactive |
| C[C@@H](N)C(=O)O | inactive |
| NC(=O)c1ccc([N+](=O)[O-])cc1Cl | inactive |
| N[C@@H](Cc1ccc(O)cc1)C(=O)O | inactive |
| Cc1ccccc1N=Nc1ccc(N=Nc2c(O)ccc3ccccc23)c(C)c1 | inactive |
| c1ccc2[nH]ccc2c1 | inactive |
| CCN1CC(CCN2CCOCC2)C(c2ccccc2)(c2ccccc2)C1=O (configuration not stated) | inactive |
| CC(=O)Oc1cccc(O)c1 | inactive |
| Nc1ccc(C(=O)Oc2ccccc2)c(O)c1 | inactive |
| CC(C)c1cc2c(cc1S(=O)(=O)O)[C@@]1(C)CCC[C@@](C)(C(=O)O)[C@@H]1CC2 | inactive |
| CCS(=O)(=O)CCn1c([N+](=O)[O-])cnc1C | inactive |
| O=S1(=O)OC(c2ccc(O)cc2)(c2ccc(O)cc2)c2ccccc21 | 10.2 µM (active) |
| CCCNC(C)(C)COC(=O)c1ccccc1 | inactive |
| O=C(CN1CCNCC1)NC1CCCCC1 | inactive |
| COc1ccc(NS(=O)(=O)c2ccc(N)cc2)nn1 | inactive |
| NC(N)=NCCN1CCCCCCC1 | inactive |
